In the supplement of paper PMC9694430:
Where “and” joins values, the source holds several entries; their conditions need not be identical. Identical values can stand only once. Counter-ions that a name gives are not always drawn.

What was measured:
Assay in all cases: thermal shift delta Tm vs DMSO control; higher = stronger stabilization (binding)
Conditions in all cases: 12.5 µM; protein concentration 2 µM
LOC_OS01G57100-cb003 = system: LOC_OS01G57100-cb003
Procedure, shortened: (§1)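 Heating from 25°C to 95°C at 0.05°C/s, fluorescence was recorded for 19.5 μl wells of 2 μM E. coli-expressed, purified rice kinase domain in 100 mM potassium phosphate pH 7.5, 150 mM NaCl, 10% glycerol and 5 × SYPRO Orange with compound in DMSO. Boltzmann fits gave melting temperatures for this differential scanning fluorimetry assay. The shift reported is the mean of three replicates against the DMSO-only protein.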

LOC_OS01G60330-cb001 = system: LOC_OS01G60330-cb001
Procedure, shortened: as §1

LOC_OS01G60700-cb002 = system: LOC_OS01G60700-cb002
Procedure, shortened: as §1

LOC_OS01G63280-cb003 = system: LOC_OS01G63280-cb003
Procedure, shortened: as §1

LOC_OS01G67340-cb003 = system: LOC_OS01G67340-cb003
Procedure, shortened: as §1

LOC_OS01G70970-cb002 = system: LOC_OS01G70970-cb002
Procedure, shortened: as §1

LOC_OS02G07810-cb001 = system: LOC_OS02G07810-cb001
Procedure, shortened: as §1

LOC_OS02G08530-cb003 = system: LOC_OS02G08530-cb003
Procedure, shortened: as §1

LOC_OS02G14120-cb001 = system: LOC_OS02G14120-cb001
Procedure, shortened: as §1

LOC_OS02G17970-cb001 = system: LOC_OS02G17970-cb001
Procedure, shortened: as §1
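Further: purified Escherichia coli-expressed rice kinase domain construct.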

SMILES	thermal shift delta Tm (LOC_OS01G57100-cb003)	thermal shift delta Tm (LOC_OS01G60330-cb001)	thermal shift delta Tm (LOC_OS01G60700-cb002)	thermal shift delta Tm (LOC_OS01G63280-cb003)	thermal shift delta Tm (LOC_OS01G67340-cb003)	thermal shift delta Tm (LOC_OS01G70970-cb002)	thermal shift delta Tm (LOC_OS02G07810-cb001)	thermal shift delta Tm (LOC_OS02G08530-cb003)	thermal shift delta Tm (LOC_OS02G14120-cb001)	thermal shift delta Tm (LOC_OS02G17970-cb001)
O=c1c(-c2ccc(O)cc2)coc2cc(O)cc(O)c12 [Genistein]	-0.59 °C	0.72 °C	1.28 °C	0.16 °C	-0.02 °C	0.33 °C	0.97 °C	1.28 °C	-1.28 °C	1.58 °C
C=CC(=O)N1CCC(Oc2cc3c(Nc4ccc(Cl)c(Cl)c4F)ncnc3cc2OC)CC1 [Poziotinib (HM781-36B)]	0.31 °C	-0.17 °C	0.72 °C	0.26 °C	0.45 °C	0.11 °C	-0.05 °C	1.45 °C	1.12 °C	0.35 °C
CCCCNc1ncc(C(=O)NCc2ccc(-n3ccnc3)cc2)c(NC2CCC(O)CC2)n1 (stereo not given)	2 °C	9.72 °C	1.49 °C	0.72 °C	10.2 °C	4.54 °C	0.76 °C	4.03 °C	7.7 °C	1.08 °C
CC(C)(C)NS(=O)(=O)c1cncc(-c2cc(F)c3nc(N)nn3c2)c1	1.55 °C	0.87 °C	1.82 °C	0.83 °C	0.93 °C	0.9 °C	1.06 °C	0.86 °C	-0.33 °C	2.29 °C
C[C@@H]1CCN(C(=O)CC#N)C[C@@H]1N(C)c1ncnc2[nH]ccc12	1.55 °C and 1.07 °C	0.87 °C and 1.25 °C	0.98 °C and 1.64 °C	0.28 °C and 0.78 °C	0.15 °C and 0.3 °C	0.37 °C and 0.59 °C	0.22 °C and 0.98 °C	0.94 °C and 0.96 °C	0.97 °C and 0.47 °C	0 °C and 1.09 °C
COc1cc2c(cc1OC)[C@@H]1C(=O)c3ccc4c(c3O[C@@H]1CO2)C=CC(C)(C)O4 [Deguelin]	1.25 °C	1.41 °C	0.73 °C	0.43 °C	0.31 °C	0.2 °C	0.57 °C	0.83 °C	0.97 °C	1.35 °C
CC1=C(C(=O)Nc2cc3cn[nH]c3cc2F)C(c2ccc(C(F)(F)F)cc2)CC(=O)N1 (stereo not given)	1.21 °C	0.48 °C	0.2 °C	2.09 °C	-0.48 °C	0.04 °C	0.72 °C	0.55 °C	0.25 °C	0.19 °C
Cc1cc(Nc2cc(N3CCN(C)CC3)nc(Sc3ccc(NC(=O)C4CC4)cc3)n2)n[nH]1 [Tozasertib (VX-680, MK-0457)]	1.29 °C	3.67 °C	1.21 °C	0.58 °C	1.87 °C	2.62 °C	0.91 °C	2.4 °C	7.67 °C	0.93 °C
Cc1nc(Nc2n[nH]c3c2CN(C(=O)N[C@H](CN(C)C)c2ccccc2)C3(C)C)c2sccc2n1	0.61 °C	-0.15 °C	1.34 °C	0.55 °C	0.06 °C	0.38 °C	0.99 °C	2.37 °C	0.4 °C	0.96 °C
Cn1c(=O)c(F)c(Nc2ccc(I)cc2F)c2c(=O)n(C[C@@H](O)CO)cnc21	3.09 °C	1.03 °C	1.02 °C	0.11 °C	0.29 °C	0.22 °C	1.5 °C	0.9 °C	0.98 °C	1.05 °C
COC(=O)c1ccc2c(c1)NC(=O)/C2=C(\Nc1ccc(N(C)C(=O)CN2CCN(C)CC2)cc1)c1ccccc1 [Nintedanib (BIBF 1120)]	0.08 °C	1.75 °C	0.96 °C	-0.1 °C	0.48 °C	2.57 °C	0.27 °C	3.05 °C	0.3 °C	-0.36 °C
Cc1cnc(NC(=O)Nc2cc(Br)c(C)cc2OC[C@@H]2CNCCO2)cn1	0.95 °C	0.18 °C	0.72 °C	0.14 °C	0.03 °C	0.38 °C	0.19 °C	2.28 °C	0.85 °C	0.19 °C
O=C(NOCC1CC1)c1ccc(F)c(F)c1Nc1ccc(I)cc1Cl	2.41 °C	2.82 °C	2.16 °C	0.93 °C	0.18 °C	1.09 °C	1.23 °C	1.11 °C	1.97 °C	1.54 °C
COc1ccc2c(c1)[C@]1(C[C@H]1c1ccc3c(/C=C/c4ccc(CN5C[C@@H](C)O[C@@H](C)C5)cc4)n[nH]c3c1)C(=O)N2	2.82 °C	-0.26 °C	0.64 °C	1.2 °C	2.12 °C	2.01 °C	-0.49 °C	1.45 °C	7.54 °C	0.31 °C
Clc1ccc(C2(c3ccc(-c4cn[nH]c4)cc3)CCNCC2)cc1	1.65 °C	0.98 °C	0.54 °C	0.22 °C	-0.1 °C	0.01 °C	1.21 °C	0.59 °C	0.25 °C	1.03 °C
CC(C)(C)c1cnc(CSc2cnc(NC(=O)C3CCNCC3)s2)o1	0.61 °C	1.41 °C	1.28 °C	0.71 °C	-0.45 °C	0.26 °C	0.43 °C	0.72 °C	0.42 °C	-0.01 °C
Nc1ncnc2n[nH]c(Nc3ccc(F)cc3)c12	1 °C	1.15 °C	0.86 °C	3.22 °C	0.86 °C	0.93 °C	0.46 °C	1.06 °C	3.5 °C	0.76 °C
C=CC(=O)Nc1cccc(Sc2nc(Nc3ccc(N4CCN(C)CC4)cc3)ncc2Cl)c1	-1.98 °C	1.15 °C	0.75 °C	0.45 °C	0.87 °C	7.21 °C	0.82 °C	2.38 °C	6.55 °C	0.58 °C
CC1Oc2cc(cnc2N)-c2c(nn(C)c2C#N)CN(C)C(=O)c2ccc(F)cc21 (stereo not given)	3.37 °C	0.4 °C	0.4 °C	0.16 °C	0.4 °C	0.35 °C	-0.27 °C	2.75 °C	6.77 °C	0.31 °C
O=C(Nc1cccc(Cl)c1)Nc1ncc(CCNc2ncnc3ccsc23)s1 [SNS-314 Mesylate]	2.62 °C	3.98 °C	1.44 °C	2.76 °C	0.53 °C	1.48 °C	2.27 °C	2.1 °C	4.25 °C	1.27 °C
